HepG2 viability – qHTS for Inhibitors of TGF-b: Cytotox Counterscreen | HepG2 CAGA-GFP viability, ATP luminescence, 18 h | Potency, µM (highest dose often 46.1 µM), hits mostly cytotoxic | 410,000 tested, 0.76% active | AID 588856, 2011
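CellTiter-Glo luminescence gave cytotoxicity after 18 hours at 37 degrees C. The cells were HepG2 CAGA-GFP in 1% FBS DMEM, stimulated with 500 pg/mL TGF-beta after compound addition. %Activity was normalised to no-cell wells (complete cell-killing) and DMSO (no toxicity), and curves were fitted and classified.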
IL-1B inflam inh – qHTS for Inhibitors of Inflammasome Signaling: IL-1-beta AlphaLISA Primary Screen; THP-1 LPS/ATP IL-1B secretion, AlphaLISA, 16 h; stronger effect = lower value; activity change, % at 57.5 µM; 360,000 tested, 4.7% active; in the data active = activity change below about -50%; inconclusive = mostly about -30% to -49%
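Secreted IL-1B measured by AlphaLISA bead assay after 16 h compound exposure of THP-1 cells; compounds (final up to 57.5 uM) added 1 h before LPS (250 ng/mL) and ATP (1.25 mM) stimulation; lower signal means less secretion.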
DT40 TDP1 no CPT – qHTS for Inhibitors of human tyrosyl-DNA phosphodiesterase 1 (TDP1): qHTS in cells in absence of CPT | DT40 Tdp1-/- hTDP1 cells, no CPT, ATP luminescence, 48 h | Potency, µM (highest dose often 46.2 µM), actives largely listed as inhibitors | 420,000 tested, 15% active | AID 686978, 2013; also: nearly all actives have a fitted effect of over 55% in size
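Growth of hTDP1-complemented DT40 Tdp1-knockout cells is measured by ATP luminescence after at least 48 hr compound exposure at 37 °C, with DMSO substituting for the 20 nM CPT used in the parallel screen.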
DT40 TDP1 CPT – qHTS for Inhibitors of human tyrosyl-DNA phosphodiesterase 1 (TDP1): qHTS in cells in presence of CPT; 420,000 tested, 12% active; AID 686979, 2013; Potency, µM (highest dose often 46.2 µM), actives largely listed as inhibitors; chicken DT40 Tdp1-/-;hTDP1 cells + 20 nM CPT, ATP luminescence, 48 h; also: nearly all actives have a fitted effect of over 55% in size
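Cell growth measured by CellTiter-Glo luminescence after a minimum 48 h, 37 C compound exposure with 20 nM CPT in Tdp1-knockout DT40 cells stably expressing hTDP1, seeded 400/well; qHTS titration format.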
TGFb inhibitor – qHTS for Inhibitors of TGF-b; Potency, µM (series often up to 46.1 µM), actives largely listed as inhibitors; HepG2 CAGA-GFP TGF-b/SMAD3 reporter, GFP fluorescence, 18 h; TGF-beta stimulated, 500 pg/mL final; 410,000 tested, 1.2% active; also: nearly all actives have a fitted effect of over 65% in size
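TGF-beta reporter screen: HEPG2 CAGA-GFP, 1% FBS, 500 pg/mL TGF-beta final, 18 h; per-cell GFP summed per well; curves fitted and categorized by class.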
TDP1 block – qHTS Assay for Inhibitors of Tyrosyl-DNA Phosphodiesterase (TDP1); Tyrosyl-DNA phosphodiesterase 1 (Homo sapiens), Q9NUW8; recombinant TDP1, AlphaScreen DNA substrate cleavage; Potency, µM (titrated, usually from 130 µM), most hits filed as inhibitors; 350,000 tested, 0.28% active; AID 485290, 2010; also: nearly all actives have a fitted effect of over 40% in size
Target sequence (Q9NUW8 whole entry, looked up): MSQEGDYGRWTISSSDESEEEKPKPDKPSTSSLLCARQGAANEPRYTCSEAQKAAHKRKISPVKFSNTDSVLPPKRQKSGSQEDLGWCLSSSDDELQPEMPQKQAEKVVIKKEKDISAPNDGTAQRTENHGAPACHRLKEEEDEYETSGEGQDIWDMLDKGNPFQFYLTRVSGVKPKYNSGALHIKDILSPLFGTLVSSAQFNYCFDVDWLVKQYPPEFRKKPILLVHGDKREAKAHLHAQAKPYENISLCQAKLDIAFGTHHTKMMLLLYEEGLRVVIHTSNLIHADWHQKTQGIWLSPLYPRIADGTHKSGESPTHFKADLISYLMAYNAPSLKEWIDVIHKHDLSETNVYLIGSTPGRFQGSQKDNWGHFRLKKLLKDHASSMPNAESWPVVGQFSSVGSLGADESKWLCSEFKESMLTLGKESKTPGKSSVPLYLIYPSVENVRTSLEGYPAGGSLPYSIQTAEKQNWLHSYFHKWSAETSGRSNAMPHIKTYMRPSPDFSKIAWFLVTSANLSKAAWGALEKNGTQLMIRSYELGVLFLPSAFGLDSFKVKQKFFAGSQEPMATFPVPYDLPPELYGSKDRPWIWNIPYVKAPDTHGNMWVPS
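Recombinant human Tdp1 (E. coli-expressed, 1 nM final) preincubated with compounds 15 min at room temperature, then 5'-biotin/3'-phosphotyrosine-FITC DNA substrate (15 nM final) added for 5 min. AlphaScreen beads (10 ug/ml final) added 10 min; cleavage lowers signal.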
Hits are given with their value; . = inactive; ? = inconclusive; / = not tested or not shown. Hits are enriched below; roughly 19% of the tested compounds scored in any of these assays. Unless noted, calls follow the shape of the dose curve; as a rule, active = well fitted curve in the direction sought with a large enough effect; inconclusive = small, poorly fitted or top-dose-only effect, or another doubt; inactive = no such curve, though single readings can be large; an effect the other way counts as inactive or inconclusive.

SMILES | HepG2 viability | IL-1B inflam inh | DT40 TDP1 no CPT | DT40 TDP1 CPT | TGFb inhibitor | TDP1 block
COC(=O)c1ccc(N2CCN(S(=O)(=O)c3c(C)cc(C)cc3C)CC2)c([N+](=O)[O-])c1 | . | . | . | . | . | .
CC(C)CC1C(=O)N(Cc2cn(Cc3ccco3)nn2)CCS(=O)(=O)N1Cc1ccc(-c2ccc(F)cc2)cc1 (centres undefined) | . | -71.9 | 16.4µM | ? | ? | /
CCOC(=O)c1cnc2ccc(C)cc2c1Sc1ccccc1 | . | . | 26µM | ? | . | .
Cc1ccccc1NC(=O)c1ccc(CN(c2ccccc2)S(=O)(=O)c2ccccc2)cc1 | . | . | ? | ? | . | .
Cc1ccc(S(=O)(=O)N2CCN(C(=O)n3ccnc3)CC2)cc1 | . | . | 11.6µM | 0.651µM | . | .
CCN1CCN(c2ccc(S(=O)(=O)N3CCCCC3)cc2NC(=O)c2cccc(F)c2)CC1 | . | . | . | . | . | .
O=[N+]([O-])c1cccc(NC(=S)NCc2ccncc2)c1 | . | . | . | . | . | .
O=C(Nc1ccc(N2CCN(c3ccc(F)cc3)CC2)c(C(=O)O)c1)c1cccs1 | . | / | . | . | . | .
COc1ccc(NC(=O)CSC2=Nc3ccccc3C3=NC(CCC(=O)NCc4ccc(F)cc4)C(=O)N23)cc1Cl (centres undefined) | . | / | 14.6µM | ? | . | .
COc1ccc(C)cc1NC(=O)C(OC(=O)CNC(=O)c1ccccc1)c1ccccc1 (centres undefined) | / | / | / | / | / | 126µM
CSCCC(NS(=O)(=O)c1cccc(C(F)(F)F)c1)C(=O)N(C)CCOc1ccc(Cl)cc1 (centres undefined) | . | -57.5 | ? | ? | ? | /
Cc1ccc(CNC(=O)Cc2c(C(=O)O)c(C)cn2C)cc1 | . | / | . | . | . | .
COc1ccc(S(=O)(=O)NCCc2sc(-c3cccnc3)nc2C)cc1 | . | / | / | / | . | .
COC(=O)c1ccc(C(NC(=O)OCc2ccccc2)/C(F)=C/[C@@H](C)C(=O)NCCN2CCOCC2)cc1 (some centres undefined) | / | / | / | / | / | .
O=C(COC(=O)c1ccc(N2CCCC2=O)cc1)c1ccccc1 | . | . | . | . | . | .
Nc1nonc1-n1nnc(C(=O)N/N=C/c2ccccc2Cl)c1CN1CCOCC1 | . | . | . | . | . | .
COc1cc(-c2nc(Cn3nnc(C(=O)Nc4cc(C)cc(C)c4)c3C)c(C)o2)cc(OC)c1OC | . | / | 12µM | ? | . | .
CCOC(=O)c1c(NC(=O)COc2ccc(Br)cc2)sc(C(C)=O)c1C | . | / | 9.2µM | ? | . | .
O=C(CCN1C(=O)c2ccccc2S1(=O)=O)Nc1ccc(C(=O)O)cc1 | . | . | . | . | . | /
COc1ccc2c(C#N)c3ccccn3c2c1 | . | . | 23µM | ? | . | /
Cc1cccc(CN2C(=O)c3ccccc3Sc3ccc(C(=O)NCCN4CCOCC4)cc32)c1 | . | -67.8 | ? | . | . | .
CCOC(=O)C1(CCOc2ccccc2)CCN(Cc2ccc(O)c(Cl)c2)CC1 | . | . | 13µM | 16.4µM | ? | /
COc1ccc(Nc2cnn(-c3nc4ccccc4s3)c(=O)c2Cl)cc1 | . | -81 | 4.1µM | 2.1µM | ? | .
CCOC(=O)c1sc(=NC(=O)c2ccc(C)cc2)n(C)c1C | . | . | ? | . | . | .
C=CC[C@@H](CC(=O)N(CCO)Cc1ccccc1)C(=O)N[C@@H](COC(=O)[C@@H](CC=C)CC(=O)OC(C)(C)C)Cc1c[nH]c2ccccc12 | . | -62.3 | 20.6µM | 25.9µM | ? | .
SMILES | HepG2 viability | IL-1B inflam inh | DT40 TDP1 no CPT | DT40 TDP1 CPT | TGFb inhibitor | TDP1 block
Cc1ccc(OCC(=O)Nc2ccccc2C(=O)N2CCCCC2)cc1 | . | . | . | . | . | .
CC(=O)c1c(C(C)=O)c(C)n(-c2nc(-c3ccc(C)c(C)c3)c(C)s2)c1C | . | -67 | 23µM | 18µM | . | .
COc1ccc(C)cc1NC(=O)C(OC(=O)c1ccc([N+](=O)[O-])o1)c1ccccc1 (centres undefined) | . | . | ? | 16µM | ? | .
COc1ccc(CNc2ncc(-c3ccccc3)n2C)c(OC)c1OC | . | . | 15µM | ? | . | /
Cc1ccccc1OCC(O)Cn1c(=N)n(CCN2CCCCC2)c2ccccc21 (centres undefined) | 15.8µM | / | 4.61µM | 5.8µM | / | .
CCCc1oc2ccc(NS(=O)(=O)c3ccc(OCC)cc3)cc2c1C(=O)OCC | . | / | 5.8µM | 6.5µM | ? | /
CCOc1ccc(S(=O)(=O)N(CC(=O)Nc2cccnc2)c2ccc(F)cc2)cc1 | . | . | ? | ? | ? | .
O=C1CCN(Cc2ccc([N+](=O)[O-])cc2)CCN1[C@H](CO)c1ccccc1 | . | . | . | ? | . | /
Cc1ccc(Cl)cc1N1CCN(S(=O)(=O)c2ccc3[nH]c4c(c3c2)CCCCC4)CC1 | . | / | / | / | . | .
Cc1cc(=O)[nH]c(N2CCOCC2)n1 | . | . | . | . | . | .
CCOCCSc1c(C)cnc2c1c(=O)n(C)c(=O)n2C | . | / | . | . | . | .
CCOCCCNC(=O)C1CCN(C(=O)c2cc3sccc3n2C)CC1 | . | / | . | . | . | .
COC(=O)c1c(C)nn(-c2ccc(F)c(Cl)c2)c1-c1cc(C)on1 | . | . | 5.2µM | 12µM | . | .
CC(C)C[C@H](NC(=O)[C@H](CC(C)C)NC(=O)[C@H](Cc1ccccc1)NC(=O)[C@@H](N)CO)C(=O)N[C@@H](CCCNC(=N)N)C(=O)N[C@@H](CC(N)=O)C(=O)N1CCC[C@H]1C(=O)N[C@@H](CC(N)=O)C(=O)N[C@@H](CC(=O)O)C(=O)N[C@@H](CCCCN)C(=O)N[C@@H](Cc1ccc(O)cc1)C(=O)N[C@@H](CCC(=O)O)C(=O)N1CCC[C@H]1C(=O)N[C@@H](Cc1ccccc1)C(=O)O | / | / | / | / | / | .
Cc1ccc(NC(=O)CSc2nccn2Cc2ccccc2)cc1C | . | . | 20.6µM | ? | . | .
CCOC(=O)c1c(CN2CCOCC2)n(-c2ccccc2)c2cc(Br)c(O)c(CN(C)C)c12 | . | ? | ? | ? | ? | .
CC(C)(C)c1ccc(C(=O)NNC(=S)NC(=O)c2cccnc2)cc1 | . | . | 7.31µM | 7.31µM | . | /
CC(O)c1cccc(NC(=O)CC(c2ccccc2)c2ccccc2)c1 (centres undefined) | . | . | 9.2µM | 9.2µM | . | .
CCn1c(=O)c(CCC(=O)NCC2CCCO2)c(C)c2c(C)nn(-c3ccc(C)cc3)c21 (centres undefined) | . | . | ? | 23.1µM | . | .
CN1C=CC(=O)[C@@H](OC(=O)Nc2ccc(Br)cc2)[C@H]1c1ccccc1Br | . | . | 15µM | ? | . | /
